An excerpt weighted towards active compounds, which were near 5.4% of everything screened.
Marburg entry inh: qHTS for inhibitors of binding or entry into cells for Marburg Virus; Marburg virus pseudotyped entry inhibition, cell reporter; hit rate 1.8% among 300,000; AID 540276, 2011; Potency, µM (titrated, usually from 37.8 µM), for inactives: top-dose activity change, negative = inhibition, usual class: inhibitors; calls by dose curve; tested in HEK293 cells
VACV Venus inh: qHTS for Stage-Specific Inhibitors of Vaccinia Orthopoxvirus: Venus Reporter Primary qHTS; Potency, µM (highest dose often 36.5 µM), inactives show top-dose activity change, negative = inhibition, most hits filed as inhibitors; Vaccinia virus Venus reporter expression, fluorescence; hit rate 0.46% among 330,000; AID 720580, 2013; calls by dose curve; tested in A549 cells; also: nearly all actives have a fitted effect of over 30% in size
Lassa entry inh: qHTS for Inhibitors of binding or entry into cells for Lassa Virus. Lassa virus pseudotype entry inhibition, cell reporter. Potency, µM (series often up to 37.9 µM), inactives show at the top dose activity change, negative = inhibition, hits mostly inhibitors. hit rate 1.2% among 300,000. AID 540256, 2011; calls by dose curve; tested in HEK293 cells; also: nearly all actives have a fitted effect of over 50% in size
Vaccinia mCherry: qHTS for Stage-Specific Inhibitors of Vaccinia Orthopoxvirus: mCherry Reporter Primary qHTS; Vaccinia virus mCherry reporter infection, fluorescence; Potency, µM (titrated, usually from 36.5 µM), for inactives: top-dose activity change, negative = inhibition, most hits filed as inhibitors; hit rate 0.63% among 310,000; calls by dose curve; tested in A549 cells; also: nearly all actives have a fitted effect of over 35% in size
FMDV antiviral: High Throughput Screening for Foot and Mouth Disease Virus Antivirals; hit rate 1.2% among 410,000; FMDV antiviral cell-based qHTS; Potency, µM (series often up to 57.9 µM), without a hit: top-dose activity change, negative = inhibition, most hits filed as inhibitors; calls by dose curve; tested in HEK293T cells; also: read-out not given here; nearly all actives have a fitted effect of over 45% in size
Sm TGR inh: qHTS Assay for the Inhibitors of Schistosoma Mansoni Peroxiredoxins; AID 485364, 2010; Potency, µM (top dose mostly 114 µM), without a hit: at the top dose activity change, negative = inhibition, usual class: inhibitors; Schistosoma mansoni thioredoxin glutathione reductase (TGR), Q962Y6; hit rate 3% among 360,000; purified TGR, DTNB reduction, TNB absorbance 405 nm; active = well fitted inhibition curve with a large enough effect; inconclusive = small, poorly fitted or top-dose-only effect; inactive = no such curve, though single readings can be large or run the other way; also: nearly all actives have a fitted effect of over 60% in size
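TGR 20 nM + NADPH 100 uM (dispensed conc.), cpd preinc 15 min RT; start with NADPH (500 uM addition) then DTNB (15 mM addition). Kinetic TNB absorbance, 405 nm filter. Four-parameter Hill fit across titration.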
Numbers without * were called inactive; i = inactive; ? = inconclusive; nt = no result given; ! = repeats disagree; [ ] = remark or other dose. % is scaled to controls: 0 for no effect and ±100 for the full control effect; potency is read from the fitted curve at half-maximal effect.

SMILES	Marburg entry inh	VACV Venus inh	Lassa entry inh	Vaccinia mCherry	FMDV antiviral	Sm TGR inh
Cc1ccc(Cn2c(=O)n(Cc3ccco3)c(=O)c3sc4ccccc4c32)cc1	1%[46.1 µM]	-7%	-2%[46.1 µM]	-10%	-2%	2%
Cc1ccc(CNc2ccc(-c3nc(-c4ccncc4)no3)cc2[N+](=O)[O-])cc1	3%[46.1 µM]	-15%	0%[46.1 µM]	-5%	-13%	6%
Cc1ccc(OC(=O)c2cc(-c3ccc4c(c3)OCCO4)on2)c(C)c1	15%[46.1 µM]	-5%	7%[46.1 µM]	-3%	8%	0%
O=C(NCSc1ccccc1)c1ccccc1	nt	-12%	nt	-22%	37%	-1%
N/C(=N\OC(=O)c1cccc(Cl)c1)c1ccccn1	3.7µM*	-9%	7.9µM*	-6%	-57%	-1%
COc1cc(/C=N/Nc2nc(C)nc3c2cnn3-c2ccccc2)ccc1O	11µM*	?	?	?	-1%	4%
CCOC(=O)C1(Cc2cccc(Cl)c2)CCCN(C(=O)c2ccco2)C1 (configuration not stated)	nt	nt	nt	nt	-3%	?
CCN(CC)S(=O)(=O)c1ccc2c(c1)N(CC(=O)Nc1ccc(OC)cc1)C(=O)CS2	-20%[46.1 µM]	-14%	nt	-11%	7%	-21%
CCc1ccc(CNc2ccc3c(c2)ncn3C(C)(C)C)cc1	10µM*	-18%	1.8µM*	-19%	0%	-1%
Cc1ccc(CN2CCNC(=O)C2CC(=O)O)cc1 (configuration not stated)	nt	0%	nt	i	-1%	35µM*
Cc1cc(O)cc2c1C1CCC3(C)C(=O)CCC3C1C=C2 (configuration not stated)	?	?	2%[46.1 µM]	1.8µM*	22%	nt
O=C(NCCc1cn2ccccc2n1)c1cc(COc2ccc3ncccc3c2)on1	5.6µM*	-15%	-23%	?	11µM*	6%
Cc1ccccc1-n1cc(CNC(=O)CN2Cc3ccccc3OC(C)C2)cn1 (configuration not stated)	nt	-1%	nt	-5%	-6%	nt
COc1ccc(NCc2cc3cc4c(cc3n(CC(=O)Nc3ccc(C)c(C)c3)c2=O)OCO4)cc1	nt	-8%	-18%[46.1 µM]	-15%	8%	-4%
COc1cccc(N2CCN(CC(=O)Nc3nnc(-c4ccccc4)s3)CC2)c1	?	-26%	0.79µM*	?	16µM*	4%
CC1=CC(=Nc2c(C)n(C)n(-c3ccccc3)c2=O)C=C(C)C1=O	?	-8%	?	-27%	?	50µM*
COCCCn1c2nc3ccccc3nc2c2c(=O)n(C[C@H]3CCCO3)cnc21	15%	nt	nt	nt	nt	nt
CCOC(=O)Nc1ccc2c(c1)N(C(=O)CCN(CC)CC)c1ccccc1S2=O (configuration not stated)	?	?	18µM*	10µM*	-11%	4.5µM*
COc1cccc(/C=N/NC(N)=S)c1OCc1ccccc1Cl	?	?	12%	?	?	-1%
Cc1cc(C(C)(C)CC(C)(C)C)ccc1OCCOCC[N+](C)(C)Cc1ccccc1	nt	10µM*	nt	10µM*	?	-8%
C=CC(=O)Nc1ccc(Nc2nc(NC3CCC(N(C)C)CC3)nc3c2ncn3C(C)C)cc1 (configuration not stated)	nt	1.1µM*	nt	?	-47%	nt
COc1ccc(Br)cc1Cn1nnc(C(=O)Nc2cccc(SC)c2)c1N	0%[46.1 µM]	-14%	?	-22%	-39%	1%
COc1ccc(C(CCNCc2ccc(F)cc2)c2ccc(F)cc2)cc1 (configuration not stated)	15µM*	?	?	?	23%	-6%
COC(=O)c1ccc(CN2C(=O)[C@]3(OCCC=C[C@@H]3C)c3c(Br)cccc32)cc1	-7%[14.2 µM]	nt	nt	nt	nt	nt
CNc1nc(NCc2ccccc2)c2ccccc2n1	4µM*	-22%	?	-4%	-18%	7%
SMILES	Marburg entry inh	VACV Venus inh	Lassa entry inh	Vaccinia mCherry	FMDV antiviral	Sm TGR inh
O=C1C2C3C=CC(CO)(O3)C2C(=O)N1c1ccc(-c2ccccc2)cc1 (configuration not stated)	nt	nt	nt	nt	nt	0.5µM*
O=C(CSc1ccncc1)NCC1Cc2cccc(-c3cncnc3)c2O1 (configuration not stated)	nt	-9%	nt	i	3%	nt
COc1ccccc1-c1cc2nc(C)c(CCC(=O)NCc3cccc(Cl)c3)c(C)n2n1	?	-12%	?	-7%	?	-18%
COc1ccc(-c2cc(C3CCN(c4cc(Cl)nc(N)n4)CC3)[nH]n2)cc1	9.2µM*	nt	?	nt	22µM*	-14%
O=C(Nc1ccc(CN2CCOCC2)cc1)c1ccc(Cl)cc1Cl	nt	nt	nt	nt	-11%	-1%
Oc1c(CN2CCCC(C(F)(F)F)C2)cc(Cl)c2ccccc12 (configuration not stated)	?	-1%	?	-8%	-27%	2µM*
O=C(c1cc(-c2ccco2)on1)N1CCc2ccccc2C1	12%	nt	1%	nt	70%	13µM*
COC(=O)Nc1ccc(S(=O)(=O)N2CCC(C)CC2)cc1	2%	nt	6%	nt	-3%	-1%
Cc1cc(C)c2nc(N(CCCN(C)C)C(=O)C3=COCCO3)sc2c1	20µM*	?	?	-13%	0%	0%
CC(C)n1cnc2c(N(C)c3ccccc3)nc(N(CCN(C)C)Cc3ccccc3)nc21	nt	13µM*	nt	?	?	?
Cc1ccc(CNC(=O)c2ccc(Cn3c(SCc4ccc(F)cc4)nc4cccnc43)cc2)o1	?	-14%	nt	-6%	-12%	?
Cc1c(C(=O)N2CCCCCC2)c(S(=O)(=O)Nc2ccc(OC(F)(F)F)cc2)c(C)n1C	nt	-2%	-9%[46.1 µM]	-8%	-4%	0%

Screening results from PubChem.
